Measured values taken from PubChem BioAssay AID1159580 (chemical genetic matrix, 2015).
The whole screen tested about 5,500 compounds, of which about 2,000 (36%) were called active. About 18% were inconclusive and are not listed. Rule as the data show it: active = normalized growth mostly below about 0.91 (no sharp cut-off); inconclusive = no clear call, values can overlap the other calls; inactive = mostly above about 0.92. Some of the results follow.

Experiment: chemical genetic growth profiling, strain panel (AID 1159580);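 also: tested at 20 µM; growth read once vehicle control cultures reached saturation at 30 °C; 1 = growth at the plate median or of vehicle wells; lower values mean less growth of the strain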
Conditions: S. cerevisiae deletion strains, growth OD

Measured: normalized growth

CC(=O)c1ccc[nH]1
inactive: locus YAL021C, strain ccr4, active compounds read low 1.01 | locus YAL026C, strain drs2, active compounds read low 1 | locus YAL030W, strain snc1, active compounds read low 0.997 | locus YBL061C, strain skt5, active compounds read low 0.996 | locus YBR009C, strain hhf1, active compounds read low 1.02 | locus YBR023C, strain chs3, active compounds read low 0.998 | locus YBR171W, strain sec66, active compounds read low 1.01 | locus YBR231C, strain swc5, active compounds read low 1 | locus YBR279W, strain paf1, active compounds read low 1.01 | locus YCL011C, strain gbp2, active compounds read low 1 | locus YCL016C, strain dcc1, active compounds read low 0.997 | locus YCL069W, strain vba3, active compounds read low 1 | locus YCR088W, strain abp1, active compounds read low 1.01 | locus YDL005C, strain med2, active compounds read low 0.99 | locus YDL040C, strain nat1, active compounds read low 0.998 | locus YDR001C, strain nth1, active compounds read low 1 | locus YDR069C, strain doa4, active compounds read low 1.01 | locus YDR137W, strain rgp1, active compounds read low 0.98 | locus YDR159W, strain sac3, active compounds read low 0.975 | locus YDR195W, strain ref2 0.979 | locus YDR297W, strain sur2, active compounds read low 1.01 | locus YDR334W, strain swr1, active compounds read low 0.995 | locus YDR335W, strain msn5, active compounds read low 0.993 | locus YDR392W, strain spt3, active compounds read low 1.01 | locus YEL003W, strain gim4, active compounds read low 0.998 | locus YEL037C, strain rad23, active compounds read low 1 | locus YEL061C, strain CIN8 (second series), active compounds read low 1.01 | locus YER015W, strain faa2, active compounds read low 1 | locus YER016W, strain bim1, active compounds read low 0.995 | locus YER111C, strain swi4, active compounds read low 0.994 | locus YER155C, strain BEM2 (second series), active compounds read low 0.994 | locus YFR010W, strain ubp6, active compounds read low 1 | locus YGL167C, strain pmr1, active compounds read low 0.988 | locus YGL173C, strain kem1, active compounds read low 0.998 | locus YGL227W, strain vid30, active compounds read low 0.996 | locus YGL240W, strain doc1, active compounds read low 1 | locus YGL253W, strain hxk2, active compounds read low 1 | locus YHR013C, strain ard1, active compounds read low 1.01 | locus YHR027C, strain rpn1, active compounds read low 0.991 | locus YHR030C, strain SLT2, active compounds read low 1 | locus YHR079C, strain IRE1, active compounds read low 0.992 | locus YHR142W, strain chs7, active compounds read low 1 | locus YJL092W, strain hpr5, active compounds read low 0.992 | locus YJL095W, strain BCK1 (second series), active compounds read low 0.988 | locus YJL095W, strain BCK1, active compounds read low 0.988 | locus YJL115W, strain asf1, active compounds read low 0.993 | locus YJL129C, strain trk1, active compounds read low 0.988 | locus YJL154C, strain vps35, active compounds read low 0.996 | locus YJL164C, strain tpk1, active compounds read low 1.01 | locus YJL166W, strain qcr8, active compounds read low 1.01 | locus YJR066W, strain TOR1, active compounds read low 0.942 | locus YKL160W, strain elf1, active compounds read low 1 | locus YKR026C, strain gcn3, active compounds read low 0.998 | locus YKR091W, strain srl3, active compounds read low 0.999 | locus YLL001W, strain dnm1, active compounds read low 1.01 | locus YLL026W, active compounds read low 1 | locus YLL041C, strain sdh2, active compounds read low 1 | locus YLR027C, strain aat2, active compounds read low 1 | locus YLR113W, strain HOG1, active compounds read low 1 | locus YLR221C, strain rsa3, active compounds read low 1.01 | locus YLR258W, strain gsy2, active compounds read low 1.01 | locus YLR262C, strain YPT6 (second series), active compounds read low 1.03 | locus YLR320W, strain mms22, active compounds read low 1 | locus YLR342W, strain FKS1, active compounds read low 0.999 | locus YLR357W, strain rsc2, active compounds read low 0.971 | locus YLR370C, strain arc18, active compounds read low 0.994 | locus YLR384C, strain iki3, active compounds read low 0.997 | locus YML120C, strain ndi1, active compounds read low 1.01 | locus YMR058W, strain fet3, active compounds read low 0.997 | locus YMR125W, strain sto1, active compounds read low 0.997 | locus YMR129W, active compounds read low 0.996 | locus YMR205C, strain PFK2, active compounds read low 1.01 | locus YMR231W, strain pep5, active compounds read low 1 | locus YNL071W, strain lat1, active compounds read low 1 | locus YNL183C, strain NPR1, active compounds read low 0.902 | locus YNL209W, strain ssb2, active compounds read low 1.01 | locus YNL248C, strain rpa49, active compounds read low 0.98 | locus YNL322C, strain KRE1 (second series), active compounds read low 0.986 | locus YNR049C, strain mso1, active compounds read low 1.01 | locus YOR001W, strain rrp6, active compounds read low 1 | locus YOR070C, strain gyp1, active compounds read low 1.01 | locus YOR080W, strain dia2, active compounds read low 1 | locus YOR083W, strain WHI5, active compounds read low 1 | locus YOR106W, strain vam3, active compounds read low 0.985 | locus YOR231W, strain MKK1, active compounds read low 1.02 | locus YOR265W, strain rbl2, active compounds read low 1.02 | locus YOR270C, strain vph1, active compounds read low 1.01 | locus YOR290C, strain snf2, active compounds read low 0.992 | locus YPL051W, strain arl3, active compounds read low 1.02 | locus YPL078C, strain atp4, active compounds read low 1.01 | locus YPL106C, strain sse1, active compounds read low 0.978 | locus YPL240C, strain hsp82, active compounds read low 0.994 | locus YPL256C, strain CLN2, active compounds read low 0.99
